High-throughput results (PubChem)
KB-V1 MDR tox: kills drug-selected multidrug resistant KB-V1 cells; KB-V1 MDR cells viability, CellTiter-Glo, 72 h; Potency, µM (highest dose often 46.1 µM), hits mostly cytotoxic; hit rate 3.4% among 400,000; further: on the % scale 0 is the no-effect control and ±100 the full control effect; nearly all actives have a fitted effect of over 60% in size
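Potencies derive from concentration-effect curves fitted to normalized luminescence (CellTiter-Glo) of KB-V1 cells treated for 72 h at 37 degrees C in phenol-red-free DMEM containing 10% FBS.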
ATXN viability: viability counter-screen for ATXN expression inhibitors | Potency, µM (doses to about 56.7 µM), usual class: cytotoxic | hit rate 0.49% among 400,000 | S2 cells (HEK-293 line with an ATXN2-luciferase reporter) viability, CellTiter-Fluor protease fluorescence, 24 h; further: nearly all actives have a fitted effect of over 40% in size
ATXN2 expr inh: reduces ATXN2 reporter expression in HEK-293 cells. HEK-293 ATXN2-luciferase reporter, luminescence, 24 h. Potency, µM (doses to about 57 µM), for inactives: top-dose activity change, negative = inhibition, most hits filed as inhibitors. hit rate 0.72% among 360,000; further: on the % scale 0 is the no-effect control and ±100 the full control effect; nearly all actives have a fitted effect of over 55% in size
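qHTS (up to 57 uM final) was run with 24 h compound exposure of reporter cells at 37 °C. Each well was multiplexed: SteadyGlo luminescence measured ATXN2-luciferase expression after a fluorogenic Gly-Phe-AFC viability readout (25 uM final).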
TGFb SMAD3 inh: inhibitors of TGF-b signaling. Potency, µM (top dose mostly 46.1 µM), for the others: at the top dose activity, negative = inhibition, actives largely listed as inhibitors. hit rate 1.2% among 410,000. AID 588855. HepG2 CAGA-GFP TGF-b/SMAD3 reporter, GFP fluorescence, 18 h; TGF-beta stimulated, 500 pg/mL final; further: on the % scale 0 is the no-effect control and ±100 the full control effect; nearly all actives have a fitted effect of over 65% in size
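HEPG2 CAGA-GFP, 1000 cells/well; 2 h settle, 37 C; cpd via pin tool; TGF-b 500 pg/mL final; 18 h, 37 C; GFP imaging ex488/em500-530; %Activity normalised to -TGF-b and +DMSO controls; CRC fit, curve class.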
KB-3-1 cytotox: KB-3-1 parental cell cytotoxicity. Potency, µM (titrated, usually from 46.1 µM), usual class: cytotoxic. hit rate 1.4% among 400,000. KB-3-1 viability, CellTiter-Glo ATP luminescence, 72 h. AID 1347075; further: on the % scale 0 is the no-effect control and ±100 the full control effect; nearly all actives have a fitted effect of over 60% in size
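Cells are dispensed, compounds pinned in, plates held at 37 °C for 72 h, then CellTiter-Glo is added and luminescence read after 10 minutes. Cell line: parental KB-3-1 in phenol-red-free DMEM, 10% FBS.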
HepG2 viability: counter-screen for TGF-b inhibitors: cytotoxicity in HepG2 cells | HepG2 CAGA-GFP viability, ATP luminescence, 18 h | Potency, µM (highest dose often 46.1 µM), inactives show top-dose activity change, negative = cytotoxicity, most hits filed as cytotoxic | hit rate 0.76% among 410,000
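HepG2 CAGA-GFP cells (1000/well, DMEM with 1% FBS) received compound, then TGF-beta at 500 pg/mL final, and were incubated 18 hours at 37 degrees C. Viability was read by CellTiter-Glo luminescence. Media-only wells were set as complete cell-killing and DMSO as no toxicity.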
An asterisk follows results filed as active. An excerpt weighted towards active compounds, which were near 5.9% of everything screened. The call rests on the fitted dose curve; in most records, active means well fitted curve in the direction sought with a large enough effect; inconclusive means small, poorly fitted or top-dose-only effect, or another doubt; inactive means no such curve, though single readings can be large; an effect the other way counts as inactive or inconclusive. Potency means the concentration at half of the fitted maximal effect.

What do the screens show for `COc1cc(/C=N/NC(=O)c2cccc([N+](=O)[O-])c2)ccc1OCc1ccccc1`?
KB-V1 MDR tox: inconclusive; ATXN viability: inactive; ATXN2 expr inh: 4%; TGFb SMAD3 inh: 13%; KB-3-1 cytotox: inactive; HepG2 viability: -25%

What do the screens show for `Cc1nc2ccccc2c2nc(NC(=O)C(F)(F)F)nn12`?
KB-V1 MDR tox: inactive; ATXN viability: inactive; ATXN2 expr inh: 4%; TGFb SMAD3 inh: inconclusive; KB-3-1 cytotox: inactive; HepG2 viability: -26%

What do the screens show for `Cc1c(C(=O)Nc2nnc(C(F)(F)F)s2)oc2ccccc12`?
KB-V1 MDR tox: 18µM*; ATXN viability: inactive; ATXN2 expr inh: -18%; TGFb SMAD3 inh: -24%; KB-3-1 cytotox: inactive; HepG2 viability: 2%

Results for COc1ccc(C=C2SC(=S)NC2=O)c(OC)c1OC ?
KB-V1 MDR tox: 15µM*; ATXN viability: inconclusive; ATXN2 expr inh: 16%; TGFb SMAD3 inh: -5%; KB-3-1 cytotox: inconclusive; HepG2 viability: -15%

What do the screens show for `CC(C)C(=O)Nc1cccc(NC(=S)NC(=O)c2ccc(Cl)cc2)c1`?
KB-V1 MDR tox: 2.9µM*; ATXN viability: inactive; ATXN2 expr inh: 5%; TGFb SMAD3 inh: -14%; KB-3-1 cytotox: inconclusive; HepG2 viability: -16%

What do the screens show for `CCOC(=O)c1ccc(Nc2nc(=O)c3cccnc3s2)cc1`?
KB-V1 MDR tox: 6.5µM*; ATXN viability: inactive; ATXN2 expr inh: 108%; TGFb SMAD3 inh: 15%; KB-3-1 cytotox: inactive; HepG2 viability: -14%

Results for CCc1noc(C)c1C(=O)Nc1nc(-c2ccc(NC(C)=O)cc2)cs1 ?
KB-V1 MDR tox: inconclusive; ATXN viability: inconclusive; ATXN2 expr inh: -12%; TGFb SMAD3 inh: -12%; KB-3-1 cytotox: inactive; HepG2 viability: -13%

Results for CCOC(=O)COc1ccc(S(=O)(=O)Nc2ccc(C)cc2)cc1 ?
KB-V1 MDR tox: inactive; ATXN viability: inactive; ATXN2 expr inh: 3%; TGFb SMAD3 inh: -38%; KB-3-1 cytotox: inconclusive; HepG2 viability: -39%

Results for CCc1ccc2nc(Nc3nc(COC)cc(=O)[nH]3)nc(C)c2c1 ?
KB-V1 MDR tox: 21µM*; ATXN viability: inactive; ATXN2 expr inh: 4%; TGFb SMAD3 inh: 1%; KB-3-1 cytotox: inactive; HepG2 viability: -13%

Results for COc1ccc(-c2nc(CSCC(=O)NCCC3=CCCCC3)c(C)o2)cc1OC ?
KB-V1 MDR tox: 21µM*; ATXN viability: inconclusive; ATXN2 expr inh: 2%; TGFb SMAD3 inh: -13%; KB-3-1 cytotox: inactive; HepG2 viability: -24%

What do the screens show for `c1ccc2c(Oc3nc(Nc4ccc(N5CCOCC5)cc4)c4ncn(C5CCCCC5)c4n3)cccc2c1`?
ATXN2 expr inh: -16%

What do the screens show for `COc1ccc(Nc2c(-c3ccsc3)nc3nc(C)cc(C)n23)cc1`?
KB-V1 MDR tox: inactive; TGFb SMAD3 inh: inconclusive; KB-3-1 cytotox: inactive; HepG2 viability: -22%
